The results in this text go back to PubChem BioAssay (NCATS).

Each structure is given as a SMILES string. Where “and” joins values, the source holds several entries; their conditions need not be identical. Equal values may be shown once. Inconclusive results are not listed. Calls of active or inactive are those of the source. Unless noted, calls follow the shape of the dose curve; as a rule, active = well fitted curve in the direction sought with a large enough effect; inconclusive = small, poorly fitted or top-dose-only effect, or another doubt; inactive = no such curve, though single readings can be large; an effect the other way counts as inactive or inconclusive.

Assay [1] can be described thus: qHTS Assay for Lipid Storage Modulators (AID 1519; calls by dose curve). To be noted: Drosophila S3 cells, BODIPY lipid droplet/cell ratio, laser cytometry, cells loaded with oleic acid. The essentials:
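Cells seeded at 5,000 per well were treated with compounds over a concentration series and loaded with oleic acid (400 uM, as added). Lipid droplet fluorescence (488 nm excitation, 500-530 nm channel) was read by laser-scanning cytometry and normalized to 20 uM Triacsin C.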

Assay [2] has as its target DNA repair nuclease/redox regulator APEX1 (Homo sapiens) (UniProt P27695). As to the kind of experiment: qHTS Validation Assay for Inhibitors of the Human Apurinic/apyrimidinic Endonuclease 1 (APE1) (AID 1705;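 also: TAMRA fluorescence gain over two minutes as APE1 cuts a quenched THF abasic duplex; % is scaled to controls: 0 for no effect and ±100 for the full control effect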). To be noted: purified APE1 endonuclease activity, fluorescence, titration; series mostly up to 57.1 µM. The essentials:
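Substrate: 50 nM final fluorophore/quencher THF-abasic duplex. Enzyme preincubated with compounds 15 min, RT. Progress derived from fluorescence difference, third minus first kinetic read.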
A general note: Quantitative high-throughput screening tests each substance at several concentrations.

A short description of assay [3]: Counterscreen for APE1 Inhibitors: Fluorescent Dye Displacement Validation Assay (AID 1707).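 Also: plate controls were ThO with dsDNA and no compound for no effect and ThO without dsDNA for full effect.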 To be noted: fluorescent dye displacement from DNA; series mostly up to 57.1 µM. The essentials:
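Reaction mixture of 250 nM Thiazole Orange and 50 nM double-stranded abasic-site DNA was dispensed, compounds were pin-transferred, and fluorescence was read at endpoint (480 nm ex, 540 nm em). Reduced fluorescence indicated dye displacement by DNA binding.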

For assay [4], the target named is Endonuclease 4 (Escherichia coli (strain K12)) (UniProt P0A6C1). Description: Counterscreen for APE1 Inhibitors: qHTS Validation Assay for Inhibitors of Endonuclease IV (AID 1708). Also: % is scaled to controls: 0 for no effect and ±100 for the full control effect. To be noted: E. coli endonuclease IV, DNA cleavage fluorescence; series mostly up to 57.1 µM. The essentials:
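Conditions: 2 nM enzyme, 50 nM TAMRA/BHQ-2 substrate, pH 7.5 Tris buffer with 2 mM MgCl2, RT. Compound preincubation 15 min; readout three fluorescence reads 60 s apart, third-minus-first.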

Assay [5] in a line: qHTS for differential inhibitors of proliferation of Plasmodium falciparum line 7G8 (AID 1815).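 Also: parasite growth measured after three days of incubation.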 Also: potency is read from the fitted curve at half-maximal effect.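 As to activity change, negative = inhibition: plate controls were vehicle wells for no effect and reference inhibitor wells for full effect.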 To be noted: Plasmodium falciparum 7G8 proliferation inhibition; series mostly up to 28.7 µM.
The nature of assay [6]: qHTS for differential inhibitors of proliferation of Plasmodium falciparum line GB4 (AID 1816).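 Also: parasite growth measured after 72 h incubation.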 Also: potency is read from the fitted curve at half-maximal effect.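 As to activity change, negative = inhibition: 0% = vehicle DMSO and -100% = reference inhibitor.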 The note with it: Potency: Plasmodium falciparum GB4 proliferation inhibition; series mostly up to 28.7 µM.
Assay [7] in a line: qHTS for differential inhibitors of proliferation of Plasmodium falciparum line Dd2 (AID 1882). Also: nearly all actives have a fitted effect of over 65% in size. Also: potency is read from the fitted curve at half-maximal effect.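 As to activity change, negative = inhibition: plate controls were DMSO vehicle for no effect and 0.29 µM artemisinin for full effect.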 To be noted: Potency: Plasmodium falciparum Dd2 proliferation inhibition; series mostly up to 28.7 µM. In outline: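 SYBR Green DNA fluorescence (ex 485, em 535 nm) after overnight lysis quantifies parasite growth; compound exposure lasted 72 h at 37 C on infected red cells at 2.5% hematocrit, 0.3% parasitemia (final). Artemisinin 0.29 uM and vehicle wells define normalization.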

The nature of assay [8]: qHTS for differential inhibitors of proliferation of Plasmodium falciparum line W2 (AID 1883).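 Also: parasites grown with compound for 72 h before lysis and staining.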 Also: potency is read from the fitted curve at half-maximal effect.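 As to activity change, negative = inhibition: 0% = vehicle wells and -100% = control inhibitor wells.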 To be noted: Potency: Plasmodium falciparum W2 proliferation inhibition; series mostly up to 28.7 µM.
Assay [9] has as its target Ferritin light chain (Equus caballus) (UniProt P02791). Description: qHTS Validation Assay for Identification of Novel General Anesthetics (AID 2323). Also: % is scaled to controls: 0 for no effect and ±100 for the full control effect. The note with it: horse apoferritin, anesthetic-site fluorescent probe displacement; series mostly up to 76.9 µM. In outline:
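Normalized fluorescence response, scaled between free 1-AMA and 1-AMA/apoferritin complex, fitted to a four-parameter Hill equation for concentration-effect values. Binding mix: 10 uM horse-spleen apoferritin, 50% saturated 1-AMA in PBS; read 380/535 nm after 10 min.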

Assay [10] has as its target Alpha-galactosidase (Coffea arabica) (UniProt Q42656). As to the kind of experiment: Counterscreen for Glucocerebrosidase Inhibitors: qHTS Assay for Coffee Bean alpha-Galactosidase at pH 5.9 (AID 998).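 Also: plate controls were uninhibited enzyme for no effect and no-enzyme basal signal for full effect.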 To be noted: coffee bean alpha-galactosidase enzyme assay; series mostly up to 76.9 µM. In outline: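 Enzyme 2 nM + cpd (0.7 nM–77 uM titration) + 4-MU-alpha-Gal 80 uM, pH 5.9 citrate/Tween-20, RT 20 min, NaOH/glycine stop pH 10, fluor 365/440. Normalized to no-enzyme and full-activity controls; Hill-fit AC50.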
A general note: A counterscreen serves to expose hits that act by an unwanted route or on another target.

For assay [11], the target named is Alpha-galactosidase A (Homo sapiens) (UniProt P06280). Description: Counterscreen for Glucocerebrosidase Inhibitors: qHTS Assay for Human alpha-Galactosidase at pH 4.5 (AID 992). Also: 0% is about no effect. To be noted: purified enzyme, fluorogenic substrate; series mostly up to 76.9 µM. The essentials: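 Steps: enzyme (2 nM final), then compound across 0.7 nM to 77 uM, then 80 uM fluorogenic galactopyranoside substrate; incubate 20 min at room temperature; quench at pH 10; measure fluorescence at 365/440 nm.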

Assay [12] concerns the target alpha-glucosidase (Oryza sativa, rice) (UniProt Q653V4). Description: Counterscreen for Glucocerebrosidase Inhibitors: qHTS Assay for Rice alpha-Glucosidase at pH 5.0 (AID 997).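 Also: 0% = full activity with enzyme and -100% = basal without enzyme.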 The note with it: rice alpha-glucosidase enzyme activity; series mostly up to 76.9 µM. In outline:
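Endpoint fluorogenic assay at pH 5.0: compounds (0.7 nM to 77 uM) titrated against 4 nM rice enzyme and 400 uM 4-MU-alpha-glucoside for 20 min at room temperature; NaOH/glycine stop, read ex 365/em 440 nm, Hill-fitted AC50.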

Assay [13] is described as follows: qHTS for differential inhibitors of proliferation of Plasmodium falciparum line 3D7 (AID 1876).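 Also: parasite growth measured after three days of culture; 0% = vehicle wells and -100% = reference inhibitor wells.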 The note with it: P. falciparum 3D7 proliferation inhibition; series mostly up to 28.7 µM.
Assay [14] is described as follows: qHTS for differential inhibitors of proliferation of Plasmodium falciparum line D10 (AID 1877).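 Also: parasites grown with compound for 72 h before DNA staining; plate controls were vehicle wells for no effect and reference inhibitor wells for full effect.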 To be noted: series mostly up to 28.7 µM.
Assay [15] in a line: qHTS for differential inhibitors of proliferation of Plasmodium falciparum line HB3 (AID 1886).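 Also: parasites grown with compound for 72 h before SYBR Green readout; plate controls were vehicle for no effect and reference inhibitor for full effect.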 To be noted: Potency: Plasmodium falciparum HB3 proliferation inhibition; series mostly up to 28.7 µM.
Assay [16] can be described thus: Validation of Assay for Modulators of Lamin A Splicing (AID 1459; active = well fitted curve in the direction sought with a large enough effect in the signal ratio; the % refers to the signal ratio;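 also: cells exposed to compound for two days before reading; 0% is about no effect; ratio rise marks activators and ratio drop marks inhibitors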). To be noted: Lamin A splicing dual RFP/GFP fluorescence reporter; series mostly up to 9.22 µM. The essentials:
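Dual-reporter HeLa S3 line (lamin A-EGFP minigene, DsRed2) treated with compounds 48 hrs, 0.5% DMSO final. Endpoint: EGFP/DsRed2 total intensity ratio from laser-scanning microplate cytometry.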

Assay [17] in a line: Cell Viability - LYMP1-002 - Assay at 24 hr (AID 993). Also: % is scaled to controls: 0 for no effect and ±100 for the full control effect. The note with it: LYMP1-002 lymphoblastoid cells viability; series mostly up to 92.2 µM. In outline:
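Acute toxicity is measured as concentration-dependent loss of cellular ATP in a human lymphoblastoid line (Coriell LYMP1-002) after 24 h treatment in complete medium. ATP is quantified by luciferase luminescence and AC50 derived by Hill modelling.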

Assay [18] is described as follows: Cell Viability - LYMP1-002 - Assay at 40 hr (AID 994).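 Also: 0% = DMSO only and full inhibition = 92 µM tetraoctylammonium bromide; nearly all actives have a fitted effect of over 60% in size.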 The note with it: LYMP1-002 lymphoblastoid cell viability; series mostly up to 92.2 µM. The essentials: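 Cells are plated at 2500 per well and rested 5 hr at 37 C. Compounds are added and incubated 40 hr at 37 C. CellTiter-Glo reagent is added for 30 min at room temperature before luminescence is read.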

Assay [19] can be described thus: qHTS Assay for Modulators of Human Peripheral Myelin Protein 22 (PMP22) Expression/Activity (AID 1967; active = well fitted curve in the direction sought with a large enough effect in the signal ratio; the % refers to the signal ratio;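 also: 0% = untreated cells and 100% end not stated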). To be noted: Cell-based PMP22 reporter, dual-color luciferase ratio, mouse Pmp22 promoter in mouse Schwann cells; series mostly up to 115 µM. The essentials:
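Engineered MSC80 cells, Pmp22-promoter green and EF-alpha red luciferase reporters; 24h compound treatment at 37 °C. Concentration-response fits on green, red and ratio signals, each overlap-corrected, with %Activity normalized to untreated wells.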

Setting [20] is: measured here: cell count channel max response.
Where [21] appears, read: measured here: lipid channel max response.

Chain of DNA repair nuclease/redox regulator APEX1 (Homo sapiens) (P27695 whole entry, looked up): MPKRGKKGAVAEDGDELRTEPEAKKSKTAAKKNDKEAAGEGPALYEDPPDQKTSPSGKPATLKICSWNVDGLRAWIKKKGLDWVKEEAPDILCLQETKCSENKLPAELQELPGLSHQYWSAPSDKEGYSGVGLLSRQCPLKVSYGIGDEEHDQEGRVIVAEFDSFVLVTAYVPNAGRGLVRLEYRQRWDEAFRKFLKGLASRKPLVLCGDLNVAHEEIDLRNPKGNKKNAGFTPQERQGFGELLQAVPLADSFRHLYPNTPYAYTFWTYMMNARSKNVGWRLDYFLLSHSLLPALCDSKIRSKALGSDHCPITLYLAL
Chain of Alpha-galactosidase (Coffea arabica) (Q42656 whole entry, looked up): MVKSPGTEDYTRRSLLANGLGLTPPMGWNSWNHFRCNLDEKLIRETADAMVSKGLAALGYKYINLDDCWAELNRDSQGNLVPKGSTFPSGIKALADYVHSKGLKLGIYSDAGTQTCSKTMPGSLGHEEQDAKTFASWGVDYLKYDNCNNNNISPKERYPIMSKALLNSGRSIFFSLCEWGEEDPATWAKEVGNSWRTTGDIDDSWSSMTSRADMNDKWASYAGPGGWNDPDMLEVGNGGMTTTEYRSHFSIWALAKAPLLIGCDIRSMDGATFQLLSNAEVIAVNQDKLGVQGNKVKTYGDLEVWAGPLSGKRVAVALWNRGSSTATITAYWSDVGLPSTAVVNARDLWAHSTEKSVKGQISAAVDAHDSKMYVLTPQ
Chain of Alpha-galactosidase A (Homo sapiens) (P06280 whole entry, looked up): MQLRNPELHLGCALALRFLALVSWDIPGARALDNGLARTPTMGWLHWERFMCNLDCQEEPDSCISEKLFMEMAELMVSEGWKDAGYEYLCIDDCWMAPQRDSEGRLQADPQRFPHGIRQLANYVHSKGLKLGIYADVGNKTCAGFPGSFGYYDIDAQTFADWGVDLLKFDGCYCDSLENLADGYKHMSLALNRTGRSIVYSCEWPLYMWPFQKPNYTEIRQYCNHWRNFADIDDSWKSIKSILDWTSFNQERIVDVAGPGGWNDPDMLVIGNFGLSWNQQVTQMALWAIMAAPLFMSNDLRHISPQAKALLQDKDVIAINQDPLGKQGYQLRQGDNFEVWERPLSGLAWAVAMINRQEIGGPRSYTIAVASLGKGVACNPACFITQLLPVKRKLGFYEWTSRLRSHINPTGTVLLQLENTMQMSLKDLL
Chain of Ferritin light chain (Equus caballus) (P02791 2-175 limits assumed): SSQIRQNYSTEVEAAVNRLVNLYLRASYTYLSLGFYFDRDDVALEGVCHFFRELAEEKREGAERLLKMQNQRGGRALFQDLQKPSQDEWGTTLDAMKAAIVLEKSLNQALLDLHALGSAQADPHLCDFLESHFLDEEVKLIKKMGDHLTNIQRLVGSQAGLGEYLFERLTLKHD

Take `CC(C)(C)NCC(O)c1ccccc1Cl` (configuration not stated): the activity change, negative = inhibition in assay [1] (at 57.5 µM (top of the series)) is 6.93% (inactive) and 0.29% (inactive). The max response in [1] (setting [20]) was -1.25% and 42.1%; in assay [1] (setting [21]), 8.8% and 40.7%. Also, the Potency result in [2] is “inactive”. Moreover, the result in [3], in [4] and in assay [9] was inactive. Besides, the Potency in [5] is 5.62 µM (active); in [6], 6.31 µM (active); in assay [7] it was 12.6 µM (active); in assay [8], 4.47 µM (active).
As to `NC(=O)c1cc([N+](=O)[O-])cc([N+](=O)[O-])c1`, the activity change, negative = inhibition in assay [1] (at 57.5 µM (top of the series)) is 2.42% (inactive). The max response came to 0.174% in assay [1] (setting [20]) and 7.25% in assay [1] (setting [21]).
`Cc1ncsc1CCCl`: the activity change, negative = inhibition in assay [1] (at 57.5 µM (top of the series)) was 4.7% (inactive). In addition, the figures for the max response in assay [1] (setting [20]) and in assay [1] (setting [21]) were 0.112% and 4.95%, respectively.
In the case of `COc1cc(-c2ccc(=O)[nH]n2)ccc1OC(F)F`, in [10], the molecule was called inactive. Moreover, in assay [1] (at 25.7 µM (top of the series)), the activity change, negative = inhibition was -2.55% (inactive). Also, the max response in assay [1] (setting [20]) was -17.6%; in [1] (setting [21]) it was -17.5%.
In the case of `c1ccc2c(c1)sc1ccccc12`, the activity change, negative = inhibition in assay [1] (at 57.5 µM (top of the series)) is 7.62% (inactive). Besides, the figures for the max response in [1] (setting [20]) and in assay [1] (setting [21]) were -5.03% and 4.45%, respectively.
Turning to `O=c1[nH]oc2c1CCNC2`, the outcome in [11], in assay [12], in assay [10] and in assay [3] was inactive. Moreover, the activity change, negative = inhibition in [1] (at 25.7 µM (top of the series)) was -3.52% (inactive); in [1] (at 57.5 µM (top of the series)), -0.0762% (inactive) and 5.91% (inactive). Further, the max response in assay [1] (setting [20]) is -6.88% and 7.61% and 14.4%; in assay [1] (setting [21]), -10.1% and 10.3% and 21.9%. For the same molecule, the Potency result in assay [2], in assay [5], in assay [6], in assay [13], in assay [14] and in [7] was “inactive” each time. The Potency result in assay [8] and in assay [15] was “inactive” in each case.
With `CNC(C)(C)Cc1ccccc1`, the results for the activity change, negative = inhibition in assay [1] (at 25.7 µM (top of the series)) and in assay [1] (at 57.5 µM (top of the series)) were -3.38% (inactive) and 12% (inactive), respectively. Also, the max response was -19% and 14.2% in assay [1] (setting [20]); -21.7% and 31.6% in assay [1] (setting [21]).
With `O=C(CCCN1CCC2(CC1)C(=O)NCN2c1ccccc1)c1ccc(F)cc1`, the result in assay [11], in assay [12], in assay [10], in assay [16], in [4] and in assay [9] was inactive. For the same molecule, the activity change, negative = inhibition in [1] (at 25.7 µM (top of the series)) is -0.907% (inactive); in assay [1] (at 57.5 µM (top of the series)), 7.99% (inactive). The max response is -5.72% and 5.19% in [1] (setting [20]); -10.3% and 17.9% in assay [1] (setting [21]). Further, the Potency entry in assay [2] was “inactive”.
As to `COc1ccc2c(c1)C13CCCC[C@@H]1C(C2)N(C)CC3` (some centres not stated), the activity change, negative = inhibition in assay [1] (at 25.7 µM (top of the series)) is -0.828% (inactive). The max response in assay [1] (setting [20]) is -8.06%; in assay [1] (setting [21]), -9.19%.
Regarding `O=P1(N(CCCl)CCCl)NCCCO1` (configuration not stated), the call in [11], in assay [12], in assay [10], in assay [3], in assay [4] and in assay [9] was inactive. Also, the Potency entry in assay [17], in assay [18], in assay [2], in [5], in assay [6] and in assay [13] was “inactive” in each case. Further, the Potency result in assay [14], in [7], in assay [8] and in [15] was “inactive” in each case. In [1] (at 57.5 µM (top of the series)), the activity change, negative = inhibition was 0.148% (inactive). In addition, the max response in assay [1] (setting [20]) is -27.9%; in assay [1] (setting [21]), -28.7%.
Turning to `CC(C)N(CCC(C(N)=O)(c1ccccc1)c1ccccn1)C(C)C` (configuration not stated), the result in [16], in [3], in assay [4], in [19] and in assay [9] was inactive. In addition, in assay [1] (at 57.5 µM (top of the series)), the activity change, negative = inhibition is 4.57% (inactive) and -1.93% (inactive) and 1.94% (inactive). Moreover, the max response in [1] (setting [20]) was 23.6% and -10.4% and -17.4%; in [1] (setting [21]), 33.6% and -11% and -15.7%. For the same molecule, the Potency entry in [2], in [5], in assay [13], in assay [14], in [7] and in [15] was “inactive” throughout. For the same molecule, the Potency in assay [8] was 8.91 µM (active).
As for `CC(C)c1cccc(C(C)C)c1O`, the result in assay [11], in assay [12], in assay [10], in assay [16], in [3] and in [4] was inactive. Also, the outcome in [19] was inactive. Besides, the Potency entry in assay [17], in [18], in assay [2], in [5], in assay [6] and in [13] was “inactive” throughout. Also, the Potency entry in assay [14], in [7], in [8] and in [15] was “inactive” throughout. The activity change, negative = inhibition in [1] (at 25.7 µM (top of the series)) was -0.519% (inactive). Also, the max response in [1] (setting [20]) was -4.81%; in assay [1] (setting [21]), -3.68%.
